Measurements published in the supplement of paper PMC6555819.

system: VDR:RXRa (NR concentration 270 nM, RXRa partner concentration 90 nM); assay: PBM binding z-score (relative to random genomic background probes); higher = stronger binding; sequences stand for … in GC…GCGATTGACAGCGTAGAATGAAGG
Protocol: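 Protein-binding microarray (Agilent 4x180K custom design, double-stranded 60-nt probes: 5' GC cap, 34-nt variable region, 24-nt constant primer region; full probe sequence given). Purified or IVT nuclear receptor:RXRα heterodimers (3:1 NR:RXRα, mostly 270:90 nM) or homodimers were incubated for 1 h in PBS with 2% milk and no ligand, then detected with Alexa488 antibodies. Fluorescence from o1-orientation probes (~5 replicates averaged) was converted to z-scores against 500 random hg19 background probes. Variable regions are seed direct-repeat (DR0–DR5) sites, all their single-nucleotide variants and half-site ablations.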

Sequence | PBM binding z-score
AGAACGAGGGCAATGAGTTGATCGCACGGGTGGC | 5.13
GCTAGCAGGCCATTTGGGTCACTCTATGACGGGC | 0.648
TCTCGGAGGACACAAAAGGTCAGAGCTCGACATC | 3.17
CGAACTAGGTCATTGACAGGACAGGGAATAGTAA | 2.12
CTCGAAACGTCGGTTGAGGTGAGTATACGGATAA | -0.213
TCATATAGGTAAATGCTAGGCGAAAGTCCGATCT | 0.812
TCTTGTAGATCAATAGGAGGTTAAGAAAGATCGA | 0.721
TCATACAGGTAAACAGGTGAAAGTCCGTAAGTTA | 1.2
CCTAACGGGTCACGAGGTTATAGCACGACGAGCG | 4.74
TAGCCTAGGTCATTCAAGGGCCAGTATAGAAAGC | 2.89
TCATATAGGTAAACAGGCGAAAGTCCGTAAGTTA | 1.13
TAGCCTAGGTCGTGGGCCAGTATACCACGCGAAC | -0.199
GCTGCTAGGTCATCTGATGGTCAGCTAAAGCTCG | 1.98
CCTAGCAGGCCAATCTGGGTCACTGAAGGCTTGA | 0.552
AGCCAAAGTTCATCTAGGTAACGTAAGATATGCT | 4.48
GCTGCTAGGTCAACTGATGGTCAGATAAAGCTCG | 1.82
CAAACTAGGTCACCGGAATGTCAAAGTCCGCATG | 3.06
TAACCTAGGTCATGGGCCAGTATACCACGCGAAC | 2.88
TCGAGTAGGTTAGTCGGTGCATTCAGCCAACATA | 3.31
CGAACTAGGTCAGAACAGGACAGGGAAGGATGAT | 0.511

Sequence | PBM binding z-score
CGAACTAGGTCAGAACAGGGCAGTGAAGGATGAT | 0.903
ACTAGCAGGCCAACTTTGGGTCACTCAAACAAAG | 0.536
CGTCCAAGCTCAATGCTAGGTCAGTGAAAGCATT | -0.0498
TTACCAAGGTGAGCTGAGGTCGTTGATCCAACTC | 4.19
CAAACTAGGTCATAGGTCAAAGTCGAGCCAACCA | 4.9
ATATGTAGGTTATTGGGTCATTCAGTTTGCGCAT | 4.55
GCTATTAGTTGAAAGGGCAACGGAATGATTCTCG | 0.383
TGTCAAAGTTCCAAGGTAACGTAAGTATCCACAC | 0.281
CTCGAAAGCTCGTGCTCAGGTGAGTATACCAAAC | -0.8
ACTCGGAGGACAATGGTCAGAGCTACGCCAGTGA | -0.697
CCAGCTAGGTCAATGGTCAGCTAAAGCAGCTCGC | 1
CGTCCTAGGTCAGAGAGGTCAGTGAATGCCGAGT | 6.8
CCGACAGGGGCAGAAAGGTTACCATACCATCCGG | 1.75
CGTCCAAGGTCATAGGAGGCCAGTGAAGACAGAT | 4.93
CCTATTAGTTGACCAAAAGGGCAACCGAAGCTCG | 0.901
ATACCAAGGTGATCGTGAGGTTGTTGATACTAAC | 0.679
ATCTCTAGGTAACAAGTTCAGTCAAAGAGAGGAC | 1.74
TCTAGCGGGCCAGAGGGTCACTCAAGAGGTACGG | 1.29
AGTCAAAGTTCAGGACGCGGTAACGTAAAGCACG | 2.37
CAAACTAGGTCACCGAGGTCAAAGTCCGTGCGTA | 8.34
